Sfp PPTase inh = Sfp phosphopantetheinyl transferase inhibition. Q9F4F7. Biochemical Sfp PPTase activity, qHTS. Potency, µM, for the others: largest response in the series, negative = inhibition, most hits filed as inhibitors. 310,000 compounds, 3.5% hits. AID 1490;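 further: the enzyme is Sfp with the accession as filed and its product quenches rhodamine fluorescence; 0% = enzyme reaction without inhibitor and -100% = no enzyme wells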
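Sfp 15 nM + cpd, 15 min RT; start w/ rhodamine-CoA 5 uM, BHQ-2-YbbR 12.5 uM (final); 50 mM Hepes pH 7.6, 10 mM MgCl2, 0.01% NP-40, 0.01% BSA; read 525/598 nm at 0 and 30 min.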
VP16 counter = inhibits Gal4-VP16 luciferase reporter, ROR gamma counter-screen | Drosophila S2 Gal4-VP16 UAS-luciferase, luminescence, 20 h | Potency, µM (highest dose often 53.6 µM), for the others: at the top dose activity, negative = inhibition, actives largely listed as inhibitors | 310,000 compounds, 3.5% hits | AID 2546;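 further: Gal4-VP16 expression switched on by copper sulfate through the metallothionein promoter; nearly all actives have a fitted effect of over 50% in size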
PLK1 PBD inh = PLK1 (human) polo-box domain binding inhibition. P53350. Plk1 PBD binding of FITC phosphopeptide, fluorescence polarization. Potency, µM, for the others: max response, negative = inhibition, hits mostly inhibitors. 360,000 compounds, 2.8% hits. AID 720504; further: series mostly up to about 57 µM; nearly all actives have a fitted effect of over 65% in size
Target sequence (P53350 whole entry, looked up, the tested form may be a part): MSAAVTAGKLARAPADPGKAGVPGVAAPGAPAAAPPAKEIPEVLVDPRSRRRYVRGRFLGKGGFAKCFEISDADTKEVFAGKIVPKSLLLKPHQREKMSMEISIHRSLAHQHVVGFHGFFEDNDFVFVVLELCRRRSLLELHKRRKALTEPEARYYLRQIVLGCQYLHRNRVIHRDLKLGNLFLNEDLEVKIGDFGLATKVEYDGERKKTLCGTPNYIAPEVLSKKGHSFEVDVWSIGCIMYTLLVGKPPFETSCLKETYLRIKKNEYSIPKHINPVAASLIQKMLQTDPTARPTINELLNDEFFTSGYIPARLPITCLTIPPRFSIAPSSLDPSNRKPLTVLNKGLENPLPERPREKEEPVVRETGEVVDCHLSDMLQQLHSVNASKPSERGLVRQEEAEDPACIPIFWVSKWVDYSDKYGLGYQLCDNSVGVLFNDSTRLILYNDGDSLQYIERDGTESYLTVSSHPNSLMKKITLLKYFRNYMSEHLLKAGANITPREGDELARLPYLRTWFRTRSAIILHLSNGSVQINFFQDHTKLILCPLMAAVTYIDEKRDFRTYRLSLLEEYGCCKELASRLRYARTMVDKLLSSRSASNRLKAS
RORgamma inh = inhibitors of mouse ROR gamma transcriptional activity | P51450 | Drosophila S2 Gal4-RORgamma UAS-luciferase reporter, 20 h | Potency, µM (doses to about 53.6 µM), for the others: at the top dose activity change, negative = inhibition, usual class: inhibitors | 310,000 compounds, 5.4% hits | AID 2551; further: nearly all actives have a fitted effect of over 60% in size
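Schneider cells (Drosophila), stable Gal4 DBD–ROR gamma + UAS-luc; 1 hr cmpd preincubation; Cu2+ induction 700 uM final; 20 hr ambient; luminescence.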
ALDH1A1 inh = inhibitors of human aldehyde dehydrogenase 1A1; P00352; Purified ALDH1A1, NADH fluorescence, propionaldehyde substrate; Potency, µM (doses to about 75.3 µM), for the others: at the top dose activity, negative = inhibition, hits mostly inhibitors; 220,000 compounds, 7.3% hits; AID 1030; active means well fitted inhibition curve with a large enough effect, not every such curve was filed as active; inconclusive means small, poorly fitted or top-dose-only effect, or another doubt; inactive means no such curve, though single readings can be large or run the other way;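 further: plate controls were no enzyme wells and a reference inhibitor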
Numbers without * were called inactive; ? = inconclusive; nt = not tested or not shown; [ ] = remark or other dose. Shown are actives, neighbours in structure and some others; about 12% of the full set was active somewhere. Unless noted, the call rests on the fitted dose curve; in most records, active means well fitted curve in the direction sought with a large enough effect; inconclusive means small, poorly fitted or top-dose-only effect, or another doubt; inactive means no such curve, though single readings can be large; an effect the other way counts as inactive or inconclusive. Unless noted, on the % scale 0 is the no-effect control and ±100 the full control effect; potency means the concentration at half of the fitted maximal effect.

SMILES	Sfp PPTase inh	VP16 counter	PLK1 PBD inh	RORgamma inh	ALDH1A1 inh
O=C(NC1CCCCC1)C(c1ccncc1)N(Cc1ccccc1)C(=O)c1ccc(-c2ccccc2)[nH]1 (stereo not given)	-2%	-13%	-5%	39%	22µM*
N#C/C(=C1/CCCCCN1)c1nnc2n1CCCCC2	6%	6%	-6%	-2%	-9%
CCOc1ccc(-c2cnc3n2CCCCC3)cc1	28%	?	4%	11µM*	nt
CCCCc1ccc(NC(=O)N[C@@H](C)C(=O)O)cc1	4%	-3%	2%	9%	nt
O=C(CN1CCOCCOCCN(CC(=O)Nc2ccccc2)CCOCC1)Nc1ccccc1	2%	4%	-11%	27%	22µM*
CCOc1ccc(NC(=S)N(CCCN2CCOCC2)Cc2cn(C)c3ccccc23)cc1	6%	?	-1%	13µM*	4µM*
O=C(NC(=S)NCCN1CCOCC1)c1ccccc1	15%	-3%	-27%	?	-5%
COc1ccc([C@H]2C[C@H](O)[C@@H](n3cc(-c4ccc(F)cc4)nn3)CN2C(=O)C2CCCCC2)cc1	nt	nt	-1%	nt	nt
CN(C)c1ccc(NC(=O)C2C3C=CC(C3)C2C(=O)O)cc1 (stereo not given)	50µM*	1%	-2%	-1%	nt
CCO/C=C1/C(=O)N(Cc2ccccc2)C(=O)c2ccccc21	31%	-6%	?	-16%	?
O=C(CSc1nc(Cc2ccccc2)nc2ccccc12)c1ccc2c(c1)OCCO2	-14%	?	-8%	6.3µM*	?
CCn1c2ccccc2c2cc(NC(=O)N3CCCCC3)ccc21	nt	nt	2%	nt	nt
CCc1nc2sc3c(c2c(=O)n1NC(=O)CCl)CCCC3	22%	9%	-8%	38%	13µM*
O=c1sc2ccccc2c(=O)n1Cc1ccccc1F	4%	-14%	-4%	17%	?
CC(C)[C@@H]1O[C@H](CCc2ccccc2)CC2=C1C(=O)OC(C)(C)O2	nt	nt	-6%	nt	nt
COCCCNC(=O)C[C@@H]1C[C@@]2(C(=O)OC)CCCCC=C2N(Cc2ccco2)C1=O	nt	nt	-10%	nt	nt
CC[C@@H](C)[C@H]1O[C@]2(CC[C@@H]1C)C[C@@H]1C[C@H](C/C=C(/C)[C@H](O[C@@H]3C[C@H](OC)[C@H](O[C@@H]4C[C@H](OC)[C@@H](O)[C@H](C)O4)[C@H](C)O3)[C@@H](C)/C=C\C=C3CO[C@@H]4[C@H](O)C(C)=C[C@@H](C(=O)O1)[C@]34O)O2 (tested in a mixture with another compound)	-7%	6%	nt	7%	-15%
CCOc1nc(N2CCOCC2)nc(C)c1[N+](=O)[O-]	6%	-7%	30µM*	7%[10 µM]	2%
O=c1onc2cnc3ccccc3n12	-6%	10%	nt	-33%	?
COc1cccc([C@@H]2Oc3ccc(OC)cc3/C(=N/O[C@@H](C)c3cn([C@H]4COC[C@H]4O)nn3)[C@@H]2O)c1	1%	4%[10 µM]	nt	6%[10 µM]	0%[13.5 µM]
O=C(CC(c1ccccc1)c1ccccc1O)NCCc1ccccc1 (stereo not given)	11%	-4%	3%	18%	nt
Cc1cccc(-n2c(=S)[nH]c3sc4c(c3c2=O)CCc2ccccc2-4)c1	6%	1.4µM*	3µM*	0.35µM*	3.2µM*
COc1ccc(C(=O)Nc2nnc(S(=O)(=O)N(C)Cc3ccccc3)s2)cc1	13%	5%	-3%	5%	nt
CCOc1cc(OCC)cc(C(=O)N2CCC[C@@H]2C(=O)N2CCC[C@H]2C(=O)NCc2ccncc2)c1	nt	nt	4%	nt	nt
O=C(COC(=O)Cc1cccc(C(F)(F)F)c1)Nc1ccccc1	44%	-14%	-1%	?	?
SMILES	Sfp PPTase inh	VP16 counter	PLK1 PBD inh	RORgamma inh	ALDH1A1 inh
CSc1ccc(OC2(C)CCN(Cc3ccc(OC(C)C)cc3)C2)cc1 (stereo not given)	nt	nt	-1%	nt	nt
COc1ccc(C(=O)NC(=S)N2CCN(c3ccccc3O)CC2)cc1	nt	nt	-19%	nt	nt
CN1[C@@H](Cc2ccccc2)COc2cc(N3CCSCC3)ccc2S1(=O)=O	nt	nt	-12%	nt	nt
CO[C@H]1COC(=O)[C@H](C)COC(=O)[C@H](C)NC(=O)C/C=C\[C@H]1C	19%	-16%[10 µM]	nt	11%[10 µM]	0%[13.5 µM]
O=C(NCCc1ccccc1)C1CCC(CNS(=O)(=O)c2cccs2)CC1 (stereo not given)	11%	6%	-10%	32%	4µM*
Nc1ccc(C(=O)Nc2ccc(Nc3ccncc3)cc2)c([N+](=O)[O-])c1	nt	nt	-4%	nt	nt
COc1ccc(/C=N/NC(=O)CNc2c(Br)cc(C)cc2Br)c(C(=O)O)c1OC	16%	-5%	-4%	-7%	7.1µM*
COc1cc(NC(=O)Cc2ccccc2)ccc1NC(=O)c1ccco1	6%	5%	1%	40%	2%
CCOc1cc(/C=C2/C(=O)N(c3ccccc3)N=C2C)ccc1OC(=O)c1ccco1	?	-6%	1.5µM*	1%	?
Cc1cccc(C)c1NC(=S)NCCc1ccccn1	-18%	2.8µM*	6%	1.4µM*	-4%
CC(=C/c1ccccc1)/C=N/Nc1nc(N2CCCCC2)nc(N2CCCCC2)n1	12%	-13%	-7%	-25%	7%
Cc1ccc(CN(C)C(=O)C2CCC(=O)N(CCc3ccccc3)C2)o1 (stereo not given)	35µM*	?	-11%	22%	nt
Cc1ccc2[nH]c(=O)c(C(c3nnnn3CC3CCCO3)N3CCc4ccccc4C3)cc2c1 (stereo not given)	22µM*	0%	-30%	-12%	?
CCOC(=O)N1CCN(C(=O)CCl)CC1	14%	?	-7%	?	0.56µM*
CC(C)OC(=O)CC(=O)CSc1nc(-c2ccc(F)cc2)cc(-c2ccccc2)c1C#N	3%	-6%	24µM*	-42%	?
Cc1c(C(=O)NC(C)CCc2ccccc2)cccc1[N+](=O)[O-] (stereo not given)	4%	-14%	12µM*	1%	?
NNC(=S)Nc1cccc(Cl)c1	-5%	?	0%	7.9µM*	nt
COc1cccc2sc(Nc3nc4ccc(NC(C)=O)cc4s3)nc12	?	-12%	-2%	14%	?
CCC1CCCCN1C(=O)CSc1nnc(CNC(=O)COc2ccc(Cl)cc2)o1 (stereo not given)	-2%	-11%	-19%	?	7.1µM*
COc1ccc(C(=O)Oc2cc3c4c(c2)C(C)=CC(C)(C)N4C(=O)C3=O)cc1OC	-17%	-20%	-18%	26%	?
CCCCNC(=O)c1ccccc1Cl	17%	?	-1%	2%	15%
Cc1cccc2sc(NNC(=O)c3cc(-c4cccs4)nc4ccccc34)nc12	?	18µM*	3%	0.25µM*	?
CCCCc1ccc(NC(=S)N2CCN(C(=O)OCC)CC2)cc1	13%	?	-17%	1.3µM*	nt
Oc1ccccc1C(=S)N1CCCCC1	-28%	0%	27µM*	-3%	?
Cc1cc(C(=O)c2ccc(Cl)cc2)c(NC(=O)CCl)s1	-16%	?	-16%	10µM*	0.89µM*
SMILES	Sfp PPTase inh	VP16 counter	PLK1 PBD inh	RORgamma inh	ALDH1A1 inh
CCOc1ccc(N2C(=O)CC(N)C2=O)cc1 (stereo not given)	-24%	3.2µM*	-21%	1.1µM*	1.1µM*
Cc1nn(Cc2ccccc2)c(C)c1CNC(=O)[C@H](C)N=C1NS(=O)(=O)c2ccccc21	nt	nt	2%	nt	nt
CCn1c(SCC(=O)NCc2ccco2)nc2c(c1=O)SC(C)C2 (stereo not given)	40µM*	nt	-6%	35%[0.365 µM]	?
CCOc1cccc(-c2cc(NCCc3ccccn3)n3nccc3n2)c1	nt	nt	-3%	nt	nt
CC(NC(=O)COc1ccccc1)C(=O)NCc1ccccc1Cl (stereo not given)	nt	nt	-4%	nt	nt
COc1ccc(N=NC2=C(O)CC(C)(C)CC2=O)cc1	5%	?	-12%	-33%	0.89µM*

Screening results: PubChem, National Center for Advancing Translational Sciences (NCATS)
